Source: the supplement of paper PMC6555819

Columns and labels:
Assay in all cases: PBM binding z-score (relative to random genomic background probes); higher = stronger binding; sequences stand for … in GC…GCGATTGACAGCGTAGAATGAAGG
[1] = test system: FXR:RXRa (NR concentration 270 nM, RXRa partner concentration 90 nM)
How it was run: (§1)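 For binding z-scores, the reference was random background probes on custom Agilent 4×180K protein-binding microarrays. These arrays were incubated 1 h with ligand-free nuclear receptor dimers in PBS pH 7.4, 2% milk, 0.02% Triton X-100, 1 mM DTT, 0.2 mg/mL BSA and 0.4 mg/ml salmon testes DNA. Fluorescence was scanned after antibody detection of each partner (one per run) and regression-normalized.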

[2] = test system: LXRa:RXRa (NR concentration 270 nM, RXRa partner concentration 90 nM)
How it was run: as §1

[3] = test system: LXRa homodimer (NR concentration 270 nM)
How it was run: as §1

[4] = test system: LXRb:RXRa (NR concentration 270 nM, RXRa partner concentration 90 nM)
How it was run: as §1

[5] = test system: PPARa:RXRa (NR concentration 270 nM, RXRa partner concentration 90 nM)
How it was run: as §1

[6] = test system: PPARg:RXRa (NR concentration 180 nM, RXRa partner concentration 90 nM)
How it was run: as §1

[7] = test system: PPARg:RXRa 270nM:90nM, anti-RXR (NR concentration 270 nM, RXRa partner concentration 90 nM)
How it was run: as §1

[8] = test system: PPARg:RXRa 30nM:10nM, anti-RXR (NR concentration 30 nM, RXRa partner concentration 10 nM)
How it was run: as §1

[9] = test system: PPARg:RXRa 90nM:30nM, anti-RXR (NR concentration 90 nM, RXRa partner concentration 30 nM)
How it was run: as §1

[10] = test system: LXRb homodimer (NR concentration 270 nM)
How it was run: as §1

Sequence	PBM binding z-score [1]	PBM binding z-score [2]	PBM binding z-score [3]	PBM binding z-score [4]	PBM binding z-score [5]	PBM binding z-score [6]	PBM binding z-score [7]	PBM binding z-score [8]	PBM binding z-score [9]	PBM binding z-score [10]
TCGAGTAGGTTACGCGGGCATTCAGGGATGAAGA	0.576	0.477	-0.0246	-0.00737	1.49	1.38	1.88	1.46	1.79	
CTATGTAGGTTAAGGGTGTCATTCAGTTTGAAAG	0.954	1.2	0.0163	1.33	4.61	8.17	7.44	6.35	8.04	
CTATGTAGGTGAAGGGGGTCATTCAGTTTGAAAG	4.41	4.45	1.53	5.87	6.36		8.53	7.28	8.98	
TCGAGTAGGTTACGGGGGCATTCTGGGATGAAGA	2.21	2.51	0.493	5.03	4.23	6.17	5.55	3.42	4.95	
ATATGTAGGTTATCGGGTCATTCATTTTGCGCAT	3.17	3.12	1.9		5.09	7.3	6.11	3.77	5.76	1.4
AATACAGGGTGATCGTAGGCCAGAGTACGCACAG	-0.0324	0.162	-0.234		0.576	1.2	0.407	0.131	0.149	-0.0404
CCTACTGGGCAAAAAAGGTCATTGATGCCGATAA	3.26	4.69	3.15		4.85	1.45	2.78	0.775	1.99	-0.0939
TGTCAAAGTTCTAAGGTAACGTAAGTATCCACAC	0.449	0.196	-0.388		0.624	0.871	1.41	0.457	1.15	-0.268
ATATGTAGGTTAGCGGGGGTCATTCAGACTAGGC	5.82	5.95	3.96		5.81	6.96	6.71	4.14	6.07	8.88
TCTAGCTGGTCACGGAGGTCACACACGACGGGTA	3.41	3.79	2.37		3.88	3.35	3.83	2.33	3.14	0.0556
CCTACTGGGCCACTCAGAGGTCATTGATCATATG	2.81	4.09	4.52		3.98	3.57	3.49	1.52	2.96	0.238
AGAATGAGGTTAGCAAAGATCAGGGAAACGCTTG	0.688	1.07	-0.0125		1.79	1.02	0.909	0.0816	0.6	-0.163
ACTAGTTGGTCAGCTGAGGTCACACAAAATTCGG	4.18	3.22	2.26		3.85	1.45	2.46	0.399	1.64	0.719
AGTCAAAGTTCACTAGGTTACGTAAGATTCAGCT	4.92	5.44	3.95		4.85	7.41	6.74	4.4	5.88	1.5
CACACTAGGTCAAAGGTCAAAGTCGAGCCAACCA	8.41	7.68	6.65		7.75	13.9	11.2	14	14	3.73
CGTCAAAGTTAAAGGTAACGTAACAGAAAGCAGC	0.0396	0.253	-0.0511		1.46	1.59	2.59	0.527	1.65	-0.0705
CGTCCAAGGGCAATGCTAGGTCAGTGAAAGCATT	0.683	2.37	0.414		0.934	-0.00472	0.084	-0.775	-0.291	-1.33
CCTACTGGGCCGAGGTCATTGATCAGTCAAAGCA	4.08	3.71	1.15		3.96	3.02	3.38	0.749	2.52	-0.228
CCCAGTAGGTTACGAGGGGGCATTCAGTGCGAAT	2.52	7.2	1.48	6.4		3.75	4.46	1.62	3.59	
ATCGAAAGGTCGTGAGGTGAGTTTACAGAAAGGC	5.54	4.05	0.339		5.21	4	4.18	1.98	3.05	0.313
AGAATGGGGTTATTAAGATCAGGGAATTGCGGTC	3.03	2.77	0.597		4.48	3.31	3.5	1.26	2.65	2.14
CCTTACGGGTCAAGGTTATACCACGGGTGGTACG	5.46	3.7	0.309		4.99	4.6	4.47	1.63	3.83	0.0291
CCTAGTTGGTCAGGGGGTCACACACCGGATATGA	4.51	4.01	1.32		5.36	5.04	5.76	2.89	4.92	7.75
TCGAGTAGCTTACGGGGGCATTCAGGGATGAAGA	1.64	1.5	0.141	3.47	2.12		2.1	2.18	2.37	
ATCGAAAGGTCGACGAGGTGAGAATACACCGTTT	5.1	3.9	0.0731		4.87	3.21	3.7	1.25	2.26	0.224
TTACCAAGGTGAACTGAGGTCGTTGATCCAACTC	3.33	4.31	1.34		3.46	2.14	2.3	0.857	1.7	-0.359
ACTAGTTGGTCAGCTGAGGTAACACACAATTCGG	1.15	-0.066	0.00608		0.41	0.76	0.156	0.214	-0.00453	0.472
